Pf Dd2 inh: blocks in vitro growth of P. falciparum Dd2; actives 4.3% (n = 120,000); Potency, µM (top dose mostly 28.9 µM), for the others: at the highest dose activity, negative = inhibition, most hits filed as inhibitors; P. falciparum Dd2 growth, SYBR Green, 72 h; active = well fitted inhibition curve with a large enough effect;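 also: plate controls were DMSO vehicle for no effect and reference drug for full effect; nearly all actives have a fitted effect of over 65% in size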
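Readout: SYBR Green fluorescence, 485 nm excitation, 535 nm emission, after ~16 h lysis at 37C. Before that, Dd2-infected red cells (2.5% hematocrit) grew 72 h with compound, 29 uM top final concentration.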
Active calls of the source: *; i = inactive; [ ] = dose if it differs, or a comment. Many of the other results were omitted from the sample, so hits are more common in it than they were. Potency is read from the fitted curve at half-maximal effect.

SMILES | Pf Dd2 inh
c1cncc(CN2CCC(OC3CCN(Cc4ccncc4)CC3)CC2)c1 | 32.8%
CN(CC1CCOC1)C(=O)c1cccs1 (stereo not given) | 30.5%[5.79 µM]
Cc1ccc(CNC[C@H]2O[C@H](Cc3cc(-c4ccc(F)cc4)on3)CC[C@@H]2O)cc1 | -2.8%[44.1 µM]
COc1ccc(-n2c(=O)c3c(n2Cc2ccccc2)CN(C(=O)c2ccnn2C)CC3)cc1 | 37.6%
Cc1cccc(CC(=O)N2CCC3(CCCCO3)CC2)c1 | -1.2%
O=Cc1ccc(N2CCN(C(=O)N3CCCCC3)CC2=O)cc1 | 12.3%
OCc1cc(CC2(NCc3cc4ccccc4o3)COC2)no1 | 13.4%[44.1 µM]
COCc1nc(CCNC(=O)c2sc(C)nc2C)no1 | 54.5%
CC(=O)Nc1ccc(OCC(=O)N2CCN(c3ccc(Cl)cc3)CC2)nc1 | 23.1%
Cc1ccc(CN2CCc3nc(N4CCOCC4)[nH]c(=O)c3CC2)cc1C | i[5.79 µM]
COc1ccc(-c2cc(N3CCCC(NC(=O)c4ccccc4)C3)n[nH]2)cc1 (stereo not given) | i
CC1=C[C@@H](CN2CCC(C(N)=O)CC2)[C@H](C(C)C)C[C@H]1Cc1nnc(-c2ccc(N(C)C)cc2)o1 | 3.55µM*
CN1CCC2(CCC1=O)CN(C(=O)Cn1ncnn1)CCN2C (stereo not given) | -11.4%
CCOC(=O)c1ccc(NC(=O)c2c(NCc3ccc(OC)c(OC)c3OC)sc3c2CCC(C)C3)cc1 (stereo not given) | 10µM*
Cc1nc(CCNC(=O)CCC2CCCC2)no1 | -14.9%
COc1ccc(CN2CCC3(CC2)CC(O)CCO3)cc1OC (stereo not given) | 2.4%
COc1ccc(NC(=O)Cn2cc(C(=O)C3CC3)c3ccccc32)cc1 | 0.0%
Cc1ccc2c(C)c(C(=O)N3CCOCC(CO)C3)oc2c1 (stereo not given) | 5.8%
COc1cccc(CC(=O)N2CCC(c3noc(CO)n3)C2)c1 (stereo not given) | 5.5%
COc1ccc(NC(=O)Cn2c(-c3ccc(F)cc3)nc(C)c(CCO)c2=O)cc1Cl | -24.1%
Cc1ccc(CCNC(=O)c2cc3c(N4CCCC4)nc(C)cn3n2)cc1 | -12.5%
Cc1noc(-c2cccc(OC3CN(C(=O)NCc4ccc(F)cc4)C3)c2)n1 | -11.1%[5.79 µM]
CCc1ccccc1NC(=O)Nc1cc(C(=O)NCc2ccccc2OC)ccc1N1CCCC1 | -4.8%
COCCN1C(=O)c2ccccc2C(C(=O)Nc2nc(C(=O)OC)c(C(C)C)s2)C12CCCC2 (stereo not given) | 11.2µM*
CCOc1ccc(C(=O)Nc2c(C)nc(Nc3ccccc3)nc2Nc2ccccc2)cc1OCC | 12.6µM*
SMILES | Pf Dd2 inh
CN1C(=O)CS(=O)C12CCN(C(=O)Cc1cccc(F)c1)CC2 (stereo not given) | -22.9%
O=C(CN1CCCc2nc(C3CC3)ncc2C1=O)NC1CC1 | 38.1%
O=C(CCc1cc2n(n1)CCCNC2)NC1CCCN(c2ncccn2)C1 (stereo not given) | -0.4%
O=C(NCc1ccccc1)C1CCCN(C2CCN(C(=O)c3ccco3)CC2)C1 (stereo not given) | -18.1%
CCOC(=O)c1c(S(=O)(=O)N2CCCC(C(=O)Nc3cc(C)ccn3)C2)c(C)n(C)c1C (stereo not given) | i
O=C(NC1CCCCC1)NC1CCc2nnc(C3CC3)n2CC1 (stereo not given) | 66.1%
CCOc1ccc(CNC(=O)c2nn(-c3ccc(OC)cc3)c(=O)c3c2c2ccccc2n3C)cc1 | 50.0%
O=C(c1ccc(C2CCCNC2)cc1)N1CCCN(c2ncccn2)CC1 (stereo not given) | -1.7%
CC1(C(=O)NCCCN2CCc3ccccc3C2)CCCCC(=O)N1 (stereo not given) | -13.2%
COCCc1noc([C@@H]2CN(Cc3ccc4[nH]ccc4c3)C[C@H]2CO)n1 | -26.8%
O=C(Nc1ccc2oc(-c3cccc(F)c3)nc2c1)c1ccc2ccccc2c1 | 1µM*
CC(=O)Nc1ccc2c(c1)nc1n2[C@@H](CNC2CCN(C)CC2)COC1 | 4.3%[44.1 µM]
CCNC(=O)NC[C@H]1O[C@H](Cc2cc(CN(C)Cc3ccccc3)on2)CC[C@@H]1O | i
O=C(c1ccc(Cl)cc1)N1CCC2(CC1)C(=O)NCN2Cc1ccccc1 | 3.5%
CN[C@H](C(=O)N[C@H]1C[C@@](O)(C(=O)N[C@H](CC(C)C)C(N)=O)C[C@@H](O)[C@@H]1O)C(C)C | 16.7%[44.1 µM]
CC(C)CNC(=O)c1cc(C2CC2)nc2c1c(C1CCCN1)nn2-c1ccccc1 (stereo not given) | 4.47µM*
O=C(c1ccccc1)N1CCCC2(CC(c3ccccn3)=NO2)C1 (stereo not given) | 37.9%
COc1ccc(NC(=O)N2C[C@@H]3C[C@H](C2)c2ccc(NC(=O)C4CCCCC4)c(=O)n2C3)cc1 | i
Cc1cnc(C2CCN(S(=O)(=O)c3ccccc3)C2)n1C(C)C (stereo not given) | 3.98µM*

Bioassay records as filed in PubChem.
